Experimental data: ChEMBL document CHEMBL3988442, “University of Dundee, Small-Polar-MMV Screening Library” (2021)
For some assays here: Potency and affinity values are given separately.

How the values were obtained:
Parameters in all cases: scale not given: direction of the effect not stated beside the values
[1] = target: Protein translocase subunit SecA (Escherichia coli (strain K12)) (UniProt P10408); assay: Assay to Identify E. coli SecA ATPase Inhibitors; format: functional; details: 30 µM
[2] = target: T1, Ubiquitin-activating enzyme e1, putative (Leishmania donovani (strain BPK282A1)) (UniProt E9BSI1); assay: Leishmania donovani Ubiquitin Activating Enzyme (LdE1); format: functional; details: 30 µM
T1 sequence (whole entry): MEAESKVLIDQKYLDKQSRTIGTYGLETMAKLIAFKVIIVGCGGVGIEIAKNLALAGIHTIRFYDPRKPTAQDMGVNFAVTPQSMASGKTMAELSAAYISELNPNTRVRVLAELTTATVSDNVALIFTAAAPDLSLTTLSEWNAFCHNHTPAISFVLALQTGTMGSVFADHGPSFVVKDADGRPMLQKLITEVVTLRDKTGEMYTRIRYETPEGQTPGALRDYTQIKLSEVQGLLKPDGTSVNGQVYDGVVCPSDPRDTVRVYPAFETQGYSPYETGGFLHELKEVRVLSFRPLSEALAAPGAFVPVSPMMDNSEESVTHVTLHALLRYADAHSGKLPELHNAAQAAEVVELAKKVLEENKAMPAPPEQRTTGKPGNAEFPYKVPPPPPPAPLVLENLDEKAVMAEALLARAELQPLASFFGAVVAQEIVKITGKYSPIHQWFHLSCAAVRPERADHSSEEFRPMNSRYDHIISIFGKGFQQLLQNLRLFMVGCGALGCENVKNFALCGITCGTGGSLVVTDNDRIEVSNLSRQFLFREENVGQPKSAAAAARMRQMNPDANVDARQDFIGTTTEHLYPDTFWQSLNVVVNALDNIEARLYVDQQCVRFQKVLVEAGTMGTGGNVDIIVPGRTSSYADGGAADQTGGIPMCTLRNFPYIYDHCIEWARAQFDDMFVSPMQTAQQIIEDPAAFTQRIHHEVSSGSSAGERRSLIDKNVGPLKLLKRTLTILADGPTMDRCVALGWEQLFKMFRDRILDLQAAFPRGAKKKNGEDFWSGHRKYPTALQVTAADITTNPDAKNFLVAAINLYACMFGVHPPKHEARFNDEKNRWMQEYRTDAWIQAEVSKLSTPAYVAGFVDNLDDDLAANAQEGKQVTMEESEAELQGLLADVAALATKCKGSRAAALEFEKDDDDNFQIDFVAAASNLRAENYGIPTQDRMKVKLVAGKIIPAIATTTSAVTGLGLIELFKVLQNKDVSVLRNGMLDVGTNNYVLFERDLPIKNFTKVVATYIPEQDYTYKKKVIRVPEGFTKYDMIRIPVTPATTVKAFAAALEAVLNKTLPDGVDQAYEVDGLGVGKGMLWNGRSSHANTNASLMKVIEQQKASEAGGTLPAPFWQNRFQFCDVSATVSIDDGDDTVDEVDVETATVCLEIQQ

[3] = target: AMP-activated protein kinase, AMPK (Homo sapiens) (UniProt P54646+O43741+P54619+Q9UGJ0+Q9Y478+Q13131+Q9UGI9); assay: AMP-dependent Kinase enzyme assay. An in vitro enzyme assay that detects ADP turnover that is directly proportional to AMPK activity. This uses naive AMPK that is activated during the assay with MK-8722; format: functional; details: 30 µM
[4] = target: Sialic acid-binding Ig-like lectin 9 (Homo sapiens) (UniProt Q9Y336); assay: Hs-Siglec9 ALPHAscreen SOP 20170721; details: 10 µM
Trypanosoma cruzi = assay: Trypanosoma cruzi phosphomannomutase and mannose-1-phosphate guanylyltransferase assay; format: functional; details: 10 µM
[5] = target: T2, Arginase-2, mitochondrial (Homo sapiens) (UniProt P78540); assay: in vitro enzyme assay to detect the production of urea directly proportional to the activity of Arginase II; format: functional; details: 33.3 µM; also: in the data most compounds retested in dose-response had high values
T2 sequence (whole entry): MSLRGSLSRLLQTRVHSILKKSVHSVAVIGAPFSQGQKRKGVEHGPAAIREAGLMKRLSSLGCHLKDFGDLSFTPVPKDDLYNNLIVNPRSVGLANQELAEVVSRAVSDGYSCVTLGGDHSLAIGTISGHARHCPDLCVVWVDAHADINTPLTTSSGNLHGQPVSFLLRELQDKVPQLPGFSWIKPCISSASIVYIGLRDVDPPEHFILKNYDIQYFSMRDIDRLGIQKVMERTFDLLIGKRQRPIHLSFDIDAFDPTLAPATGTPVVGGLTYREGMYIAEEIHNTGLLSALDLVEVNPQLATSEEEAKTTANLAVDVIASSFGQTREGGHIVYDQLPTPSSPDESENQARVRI

[6] = target: T3, Proteasome subunit beta (Trypanosoma cruzi) (UniProt O96673); assay: Trypanosoma cruzi proteasome chymotrypsin-like activity (TcProtChymo) assay.; also: in the data most compounds retested in dose-response had high values; format: functional; details: 9.37 µM
T3 sequence (whole entry): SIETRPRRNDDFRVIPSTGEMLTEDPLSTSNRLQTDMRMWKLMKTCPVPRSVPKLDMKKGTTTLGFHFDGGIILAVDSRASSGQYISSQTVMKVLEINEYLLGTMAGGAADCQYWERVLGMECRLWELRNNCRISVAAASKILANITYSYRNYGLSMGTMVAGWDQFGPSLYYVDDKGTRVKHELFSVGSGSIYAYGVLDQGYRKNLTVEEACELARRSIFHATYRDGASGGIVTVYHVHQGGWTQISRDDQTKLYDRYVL

Homo sapiens = species: Homo sapiens; assay: To identify inhibition of the IFN signalling (Jak-Stat) pathway via expression of an eGFP reporter gene under the control of an IFN-stimulated response element (ISRE) containing MxA promoter.; format: functional; details: 30 µM
[7] = target: T4, Tyrosyl-tRNA synthetase, putative (Trypanosoma cruzi (strain CL Brener)) (UniProt Q4DSP6); assay: Trypanosoma cruzi tyrosyl tRNA synthetase (TcYRS) _High Tyrosine SOP; format: functional; details: 30 µM; also: in the data most compounds retested in dose-response had high values
T4 sequence (whole entry): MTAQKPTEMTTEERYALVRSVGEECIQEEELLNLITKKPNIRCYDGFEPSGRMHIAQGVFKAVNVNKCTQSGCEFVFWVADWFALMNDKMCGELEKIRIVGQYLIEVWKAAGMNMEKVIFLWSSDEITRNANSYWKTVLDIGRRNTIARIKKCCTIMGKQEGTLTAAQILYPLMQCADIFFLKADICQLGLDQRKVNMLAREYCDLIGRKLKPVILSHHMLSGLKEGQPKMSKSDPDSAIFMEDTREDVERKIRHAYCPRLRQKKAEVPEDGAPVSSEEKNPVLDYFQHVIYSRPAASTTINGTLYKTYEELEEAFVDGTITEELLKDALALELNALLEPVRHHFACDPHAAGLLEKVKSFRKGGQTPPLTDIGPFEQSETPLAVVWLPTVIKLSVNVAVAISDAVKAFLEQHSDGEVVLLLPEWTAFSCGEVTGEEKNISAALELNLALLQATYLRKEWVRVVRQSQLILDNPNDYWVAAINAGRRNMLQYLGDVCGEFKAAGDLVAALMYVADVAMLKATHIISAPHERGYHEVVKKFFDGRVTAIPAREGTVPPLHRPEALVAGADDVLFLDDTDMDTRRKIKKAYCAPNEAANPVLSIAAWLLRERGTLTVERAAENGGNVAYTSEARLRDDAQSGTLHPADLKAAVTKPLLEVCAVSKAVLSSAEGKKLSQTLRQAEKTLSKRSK

[8] = target: T4, Tyrosyl-tRNA synthetase, putative (Trypanosoma cruzi (strain CL Brener)); assay: Trypanosoma cruzi tyrosyl tRNA synthetase (TcYRS) SOP; format: functional; details: 30 µM
[9] = target: Chromo domain-containing protein 1 (Saccharomyces cerevisiae (strain ATCC 204508 / S288c) (Baker's yeast)) (UniProt P32657); assay: ScCHD-1 Enzyme Inhibition Assay; format: functional; details: 30 µM; also: in the data most compounds retested in dose-response had high values
Sequence of Chromo domain-containing protein 1 (Saccharomyces cerevisiae (strain ATCC 204508 / S288c) (Baker's yeast)) (P32657 whole entry, the tested form may be a part): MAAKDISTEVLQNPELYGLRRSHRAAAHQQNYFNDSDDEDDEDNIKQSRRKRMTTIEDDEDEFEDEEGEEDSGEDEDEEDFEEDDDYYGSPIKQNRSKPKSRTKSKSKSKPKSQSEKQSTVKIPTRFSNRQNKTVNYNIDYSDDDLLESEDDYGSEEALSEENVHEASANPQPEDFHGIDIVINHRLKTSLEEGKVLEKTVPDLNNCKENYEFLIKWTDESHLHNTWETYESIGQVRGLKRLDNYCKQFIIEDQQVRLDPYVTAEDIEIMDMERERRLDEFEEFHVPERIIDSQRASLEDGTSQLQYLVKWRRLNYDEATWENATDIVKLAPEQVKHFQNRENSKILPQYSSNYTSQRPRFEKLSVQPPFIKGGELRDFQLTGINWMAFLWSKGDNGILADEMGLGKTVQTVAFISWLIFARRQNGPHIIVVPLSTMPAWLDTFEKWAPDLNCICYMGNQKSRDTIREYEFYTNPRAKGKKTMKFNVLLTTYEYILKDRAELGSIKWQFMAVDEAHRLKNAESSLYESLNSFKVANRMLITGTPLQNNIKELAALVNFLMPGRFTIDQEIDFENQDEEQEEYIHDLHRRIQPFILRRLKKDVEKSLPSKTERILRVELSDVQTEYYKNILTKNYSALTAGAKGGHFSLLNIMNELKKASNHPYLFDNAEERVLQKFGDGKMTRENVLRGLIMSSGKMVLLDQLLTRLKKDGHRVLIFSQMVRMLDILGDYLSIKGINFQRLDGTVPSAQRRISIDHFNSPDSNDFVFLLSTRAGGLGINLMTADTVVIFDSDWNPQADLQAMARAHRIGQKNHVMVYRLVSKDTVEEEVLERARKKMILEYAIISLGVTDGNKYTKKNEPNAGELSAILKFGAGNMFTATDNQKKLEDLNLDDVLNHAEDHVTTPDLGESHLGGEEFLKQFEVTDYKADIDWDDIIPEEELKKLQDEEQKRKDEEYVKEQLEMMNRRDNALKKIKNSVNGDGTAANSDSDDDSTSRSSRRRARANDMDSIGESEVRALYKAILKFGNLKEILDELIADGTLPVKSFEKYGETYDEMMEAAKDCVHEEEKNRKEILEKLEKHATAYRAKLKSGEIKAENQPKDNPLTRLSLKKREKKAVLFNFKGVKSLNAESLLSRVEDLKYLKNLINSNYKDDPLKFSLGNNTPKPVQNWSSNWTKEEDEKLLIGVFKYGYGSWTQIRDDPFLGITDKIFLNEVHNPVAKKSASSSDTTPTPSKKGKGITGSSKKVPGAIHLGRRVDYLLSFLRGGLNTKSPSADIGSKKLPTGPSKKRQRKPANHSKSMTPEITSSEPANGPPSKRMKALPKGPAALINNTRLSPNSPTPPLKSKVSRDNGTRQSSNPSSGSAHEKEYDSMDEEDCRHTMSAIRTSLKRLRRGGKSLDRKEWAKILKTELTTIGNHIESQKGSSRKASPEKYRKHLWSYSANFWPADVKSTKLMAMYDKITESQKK

Sequence of Sialic acid-binding Ig-like lectin 9 (Homo sapiens) (Q9Y336 whole entry): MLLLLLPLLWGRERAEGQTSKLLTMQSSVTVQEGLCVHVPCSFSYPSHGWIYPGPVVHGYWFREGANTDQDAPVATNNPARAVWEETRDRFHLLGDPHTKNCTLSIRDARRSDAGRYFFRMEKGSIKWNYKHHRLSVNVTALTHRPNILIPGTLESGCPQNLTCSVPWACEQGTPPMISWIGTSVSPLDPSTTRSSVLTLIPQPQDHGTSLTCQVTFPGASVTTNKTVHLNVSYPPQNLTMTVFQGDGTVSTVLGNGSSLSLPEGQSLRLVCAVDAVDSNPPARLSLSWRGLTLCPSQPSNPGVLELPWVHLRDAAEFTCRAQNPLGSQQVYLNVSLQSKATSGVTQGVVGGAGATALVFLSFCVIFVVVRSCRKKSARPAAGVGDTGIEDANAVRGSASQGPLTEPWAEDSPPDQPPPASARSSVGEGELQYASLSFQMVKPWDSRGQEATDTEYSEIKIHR
Sequence of Protein translocase subunit SecA (Escherichia coli (strain K12)) (P10408 whole entry): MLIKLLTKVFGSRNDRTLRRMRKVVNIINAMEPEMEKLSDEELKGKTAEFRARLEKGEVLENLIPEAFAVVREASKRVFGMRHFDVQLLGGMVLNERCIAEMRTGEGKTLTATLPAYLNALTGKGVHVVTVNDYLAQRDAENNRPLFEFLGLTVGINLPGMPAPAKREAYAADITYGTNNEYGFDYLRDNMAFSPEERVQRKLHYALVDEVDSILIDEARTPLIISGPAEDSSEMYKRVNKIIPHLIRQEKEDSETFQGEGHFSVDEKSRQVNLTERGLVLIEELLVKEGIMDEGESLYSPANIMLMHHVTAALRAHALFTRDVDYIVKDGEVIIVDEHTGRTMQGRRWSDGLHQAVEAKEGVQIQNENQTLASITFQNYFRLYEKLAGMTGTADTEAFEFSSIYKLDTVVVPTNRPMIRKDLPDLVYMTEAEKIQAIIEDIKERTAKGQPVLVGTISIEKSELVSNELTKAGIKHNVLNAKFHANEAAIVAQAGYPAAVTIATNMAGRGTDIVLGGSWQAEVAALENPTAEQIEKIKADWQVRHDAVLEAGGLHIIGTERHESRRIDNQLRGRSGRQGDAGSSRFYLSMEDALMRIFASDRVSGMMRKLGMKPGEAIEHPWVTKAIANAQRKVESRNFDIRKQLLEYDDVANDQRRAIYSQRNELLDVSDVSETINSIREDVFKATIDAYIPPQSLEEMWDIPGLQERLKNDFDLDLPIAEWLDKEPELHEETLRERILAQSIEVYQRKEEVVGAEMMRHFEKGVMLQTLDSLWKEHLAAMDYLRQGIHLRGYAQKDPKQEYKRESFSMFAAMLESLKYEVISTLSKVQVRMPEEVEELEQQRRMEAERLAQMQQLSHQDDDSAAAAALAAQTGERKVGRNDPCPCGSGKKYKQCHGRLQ

SMILES	Percent Effect [1] [%]	Percent Effect [2] [%]	Percent Effect [3] [%]	Percent Effect [4] [%]	Percent Effect (Trypanosoma cruzi) [%]	Percent Effect [5] [%]	Percent Effect [6] [%]	Percent Effect (Homo sapiens) [%]	Percent Effect [7] [%]	Percent Effect [8] [%]	Percent Effect [9] [%]
CC(C)COCc1cncc2c1CCN(Cc1cnn(C)c1)C2	-5.06	7.79	2.31	5.43	-0.688	-29	4.16	-12.6	7.53	11.1	133
CC(C)NC(=O)C1CN(C(=O)c2ccc(F)cc2)CC12CCOCC2 (stereo not given)	-0.326	6.67	1.28	-10.8	-11.8	-7.22	17.4	-8.73	1.06	2.56	-10.5
CC1(C)CC(N(Cc2ccccc2)Cc2cccnc2)CC(C)(C)N1	-8.83	17.6	-4.84	9.22	5.73	-6.73	7.8	-4.57	6.45	9.09	-29.8
CCC1CN(CC(=O)N2CCC2)CCN1CCOC (stereo not given)	-2.71	13.5	-12.7	13.2	3.49	-8.82	7.03	1.78	8.37	28.4	-9.71
C1CC(NCc2nc(C3CC3)no2)CN(Cc2noc(C3CC3)n2)C1 (stereo not given)	-2.33	24.3	-2.39	-3.6	-6.32	-12.4	11.2	27	-0.493	6.17	-4.12
O=C(c1ccsc1)N1C[C@@H]2C[C@@H](c3nnc(C4CC4)o3)O[C@@H]2C1	-1.51	7.79	6.12	6.45	-4.63	5.81	3.31	15	1.06	3.85	-4.38
Cc1ccc(C(=O)N2CCN(C(=O)NC(C)Cn3ccnc3)CC2)o1 (stereo not given)	-1.19	10.5	2.03	13.1	3.38	2.3	4.51	18.1	3.43	19.5	-13.5
CCc1ncc2c(n1)CN(CC(=O)NCCOc1ccccc1)CC2	-4.72	7.89	-23.5	-1.72	1.21	-1.44	-5.84	-22.3	11.3	6.17	1.38
CCCN1C(=O)CC(N2CCN(c3ccc(F)cc3)CC2)C1=O (stereo not given)	-0.321	13.2	5.3	-9.41	-3.99	-7.1	11.6	11.5	0	7.79	-5.52
CC1CCN(Cc2cnc(S(=O)(=O)CC3CC3)n2CC2CCCO2)CC1 (stereo not given)	-4.08	-4.17	9.77	0.164	-3.21	-2.65	0.877	4.06	-1.05	-7.69	5.99
